# According to PubChem BioAssay AID588579 (National Center for Advancing Translational Sciences (NCATS), 2011):
# Values joined by “and” are separate entries in the source; they are usually repeats but may differ in a detail not shown here. Equal values may be shown once. Screen size: about 400,000 compounds; about 2,200 (0.55%) were called active. Entries that show only a call come without a potency. Inconclusive results (about 1%) are left out. For the sample, actives were picked, then their nearest neighbours and some compounds at random. Values without a mark were called inactive. Calls follow the shape of the dose curve; as a rule, active = well fitted inhibition curve with a large enough effect; inconclusive = small, poorly fitted or top-dose-only effect, or another doubt; inactive = no such curve, though single readings can be large or run the other way.
# Target: DNA polymerase kappa (Homo sapiens) (UniProt Q9UBT6)
# Experiment: qHTS for Inhibitors of Polymerase Kappa
# Conditions: purified Pol kappa, fluorescent DNA synthesis assay, 10 min; series mostly up to 107 µM
# How it was run: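 Inhibition of 10 nM Pol kappa is measured by a fluorescent read-out at 0 and 10 min following addition of 50 nM substrate (final), with a 15-min room-temperature compound preincubation.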
# Potency is read from the fitted curve at half-maximal effect.
# Chain of DNA polymerase kappa (Homo sapiens) (Q9UBT6 whole entry, looked up): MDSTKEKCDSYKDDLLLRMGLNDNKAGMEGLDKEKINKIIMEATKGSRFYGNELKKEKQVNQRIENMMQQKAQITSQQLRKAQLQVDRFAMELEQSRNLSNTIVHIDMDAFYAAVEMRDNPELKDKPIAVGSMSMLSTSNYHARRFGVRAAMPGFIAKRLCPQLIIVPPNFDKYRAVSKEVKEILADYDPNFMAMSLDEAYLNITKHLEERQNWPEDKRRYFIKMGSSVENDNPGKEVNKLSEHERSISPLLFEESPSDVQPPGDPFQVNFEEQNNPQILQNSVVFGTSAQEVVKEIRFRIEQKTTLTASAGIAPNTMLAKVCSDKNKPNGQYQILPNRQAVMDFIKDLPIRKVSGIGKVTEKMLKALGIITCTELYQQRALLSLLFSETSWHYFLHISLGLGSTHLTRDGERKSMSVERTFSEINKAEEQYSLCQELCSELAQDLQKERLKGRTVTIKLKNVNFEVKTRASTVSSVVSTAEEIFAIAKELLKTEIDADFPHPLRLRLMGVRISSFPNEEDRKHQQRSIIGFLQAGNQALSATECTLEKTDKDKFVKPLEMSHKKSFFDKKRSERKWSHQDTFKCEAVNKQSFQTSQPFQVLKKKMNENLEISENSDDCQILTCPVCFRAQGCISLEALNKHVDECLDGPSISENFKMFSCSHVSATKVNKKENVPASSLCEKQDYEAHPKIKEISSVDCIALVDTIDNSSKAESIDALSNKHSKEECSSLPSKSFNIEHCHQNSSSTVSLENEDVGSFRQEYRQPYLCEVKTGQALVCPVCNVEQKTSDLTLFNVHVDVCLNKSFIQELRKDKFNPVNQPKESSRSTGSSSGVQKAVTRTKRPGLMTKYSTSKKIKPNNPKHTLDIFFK
Structure (SMILES),Potency,"activity, negative = inhibition"
CN1CCCC1CCO[C@@](C)(c1ccccc1)c1ccc(Cl)cc1 (stereo partly drawn),inactive,–
Cc1ccccc1-c1ccc(C(=O)O)s1,inactive,–
CN(C)CCNC(=O)c1ccc(Cl)c2cc3ccccc3nc12,50.1 µM (active),–
COc1ccccc1CCn1c(=O)c(-c2cn(C)c3ccccc23)nc2cncnc21,inactive,–
Cc1ccc(CNC(=O)CSC2=Nc3ccccc3C3=NC(C)C(=O)N23)cc1 (stereo not drawn),inactive,–
Nc1nc(N)c(N=O)c(N)n1,inactive,–
C[C@@H]1O[C@@H](OC[C@H]2O[C@@H](Oc3c(-c4cccc(O)c4O)oc4cc(O)cc(O)c4c3=O)[C@H](O)[C@@H](O)[C@@H]2O)[C@H](O)[C@H](O)[C@H]1O,7.08 µM (active),–
O=[N+]([O-])c1cccc(/C([O-])=C(/C(=S)Nc2ccccc2F)[n+]2ccccc2)c1,inactive,–
Cc1ccc(-c2nnc(SCC(=O)NCc3ccccc3)nc2-c2ccc(C)cc2)cc1,–,-7.44% [at 60.1 µM]
O=C(Nc1ccc([N+](=O)[O-])cc1)c1cnn2c1NC(=C1CC1)C=C2C(F)F,inactive,–
OCC(O)C(O)C(O)C(O)C=Nc1ccc(/C=C/c2ccnc3ccccc23)cc1 (stereo not drawn),inactive,–
COc1ccc(/C=C/C(=O)c2cc(Br)ccc(=O)c2O)cc1,25.1 µM (active),–
CCN(c1ccc(Cl)cc1)S(=O)(=O)c1nnc(NC(=O)c2ccco2)s1,inactive,–
COc1cccc(NC(=O)COC(=O)c2ccc3ccccc3n2)c1,inactive,–
COc1ccc(-c2nc3cnc(Oc4ccccc4)nc3n(Cc3cccs3)c2=O)cc1,inactive,–
C=C1c2c(Cl)ccc(O)c2C(O)=C2C(=O)[C@]3(O)C(O)=C(C(N)=O)C(=O)[C@@H](N(C)C)[C@@H]3[C@@H](O)C12 (stereo partly drawn),3.98 µM (active),–
O=C1OC(C(O)CO)C(O)=C1O (stereo not drawn),inactive,–
CN(c1ccccc1)S(=O)(=O)c1ccc(Cl)c(C(=O)OCC(=O)NCc2ccco2)c1,79.4 µM (active),–
CC(=O)Nc1ccc(S(=O)(=O)NC2(C(F)(F)F)C(=O)NC(C)=C2C#N)cc1 (stereo not drawn),79.4 µM (active),–
Cc1ccc(-c2nn(-c3ccccc3)cc2/C=C2\SC(=S)N(CCCCCC(=O)O)C2=O)o1,79.4 µM (active),–
CCc1ccc2oc(-c3ccc(C)c(NC(=O)/C=C/c4ccco4)c3)nc2c1,inactive,–

Structure (SMILES),Potency,"activity, negative = inhibition"
CC1(C)OC2CC3C4CCC5=CC(=O)CCC5(C)C4(F)C(O)CC3(C)[C@]2(C(=O)CCl)O1 (stereo partly drawn),inactive,–
CC(=O)OC1CCC2(O)CC1(C)CCC1C2CC1(C)C (stereo not drawn),–,-9.88% [at 60.1 µM]
C=CCOC(=O)C(=C)C,inactive,–
O=c1c(-c2cccs2)nc2cnc(Oc3ccccc3)nc2n1-c1ccccc1,inactive,–
C/C=C/NNC(=O)Cc1ccc(OC)cc1,inactive,–
COC1[C@H](OC(N)=O)C(O)[C@H](Oc2ccc3c(O)c(NC(=O)c4ccc(O)c(CC=C(C)C)c4)c(=O)oc3c2C)OC1(C)C (stereo partly drawn),inactive,–
COc1ccc(C2=Nn3c(nnc3-c3ccccc3OC)SC2)cc1OC1CCCC1,39.8 µM (active),–
Cc1cc(/C=N/Nc2ccc([N+](=O)[O-])cn2)c(C)n1-c1cccc(C(=O)O)c1,70.8 µM (active),–
CCCCOc1ccc(C(=O)NO)cc1,inactive,–
CCOC(OCC)OCC,–,11.2% [at 60.1 µM]
N#Cc1cccc(-c2nc3cnc(N4CCNCC4)nc3n(C3CC3)c2=O)c1,inactive,–
Nc1ncnc2c1c(I)cn2[C@@H]1C[C@H](N)[C@@H](O)[C@H]1O,inactive,–
Cc1nc2cnc(N3CCN(C)CC3)nc2n(CCC#N)c1=O,inactive,–
CC1(C)OC2CO[C@]3(COS(N)(=O)=O)OC(C)(C)OC3C2O1 (stereo partly drawn),inactive,–
COc1cc(/C=C/C(=O)OCC(=O)Nc2cccc(Oc3ccccc3)c2)ccc1O,inactive,–
CC(C)(C(=O)NO)c1ccccc1,inactive,–
Cc1cc[n+](C2CCCCC2)cc1,inactive,–
CC(=O)c1ccc(S(=O)(=O)N2CCC(Oc3ccc(-n4cnnn4)cc3)CC2)cc1,inactive,–
Cc1cc2oc(=O)cc(-c3ccccc3)c2c(C)c1/C=C/c1ccc(F)cc1,inactive,–
CC(C)C1=CC2=CC[C@@H]3[C@](C)(CO)CCC[C@]3(C)C2CC1 (stereo partly drawn),inactive,–
COc1cc(NC(=O)c2cc3ccc4cccnc4c3[nH]2)cc(OC)c1OC,inactive,–

Structure (SMILES),Potency,"activity, negative = inhibition"
C1=C(N2CCOCC2)/C(=C/c2nc3ccccc3[nH]2)CC1,79.4 µM (active),–
CC(C)NC(=O)/C(C#N)=C\c1ccc(N(C)C)c(Br)c1,inactive,–
COc1cc2nc(N3CCCN(C)CC3)nc(NC(C)C)c2cc1OC,inactive,–
Cc1noc(C)c1-c1nc(Nc2ccccc2)c2ccccc2n1,–,0.194% [at 60.1 µM]
CN(C)c1ccc(/C=C/C=C/c2ccnc3ccccc23)cc1,inactive,–
CNc1ncnc2ccc(-c3cccc(NS(C)(=O)=O)c3)cc12,inactive,–
COc1ccc(-c2oc3ncnc(NCCCO)c3c2-c2ccc(OC)cc2)cc1,inactive,–
COc1cc(C(=O)N2CCOCC2)cc(OC)c1OC,–,-0.831% [at 19.4 µM] and 0.0712% [at 19.4 µM]
CSc1nnc(SCc2nc3sc(C(=O)O)c(C)c3c(=O)[nH]2)s1,25.1 µM (active),–
C=C1C([C@@]2(C)C(OC(C)=O)CC(=O)O[C@@](C)(COC(C)=O)C2CC(=O)OC)C(OC=O)C(OC(=O)C(O)C(C)CC)[C@]2(C)C(c3ccoc3)CC(=O)C12O (stereo partly drawn),inactive,–
CC(C)(C)C1CCC(NC(=O)c2cnn3c2NC(=C2CC2)C=C3C(F)F)CC1 (stereo not drawn),inactive,–
COc1ccc2[nH]cc(CCNc3nc(-c4cccc(NS(C)(=O)=O)c4)nc4ccccc34)c2c1,–,-3.54% [at 60.1 µM]
O=C(C[n+]1ccncc1)c1ccc2c(c1)CCCC2,inactive,–
Cc1ccc(/C=C(\C#N)C(=O)Nc2cc(C)ccc2C)cc1,inactive,–
CC1(C)O[C@@H]2C[C@@H]3[C@H]4C[C@@H](F)C5=CC(=O)C=C[C@]5(C)[C@@]4(F)[C@@H](O)C[C@]3(C)[C@]2(C(=O)CO)O1,inactive,–
CN1C(=O)/C(=C/c2ccco2)SC1=Nc1cccc(C(=O)O)c1,20 µM (active),–
Cc1noc(C)c1S(=O)(=O)Nc1ccc(C(=O)O)cc1,inactive,–
Nc1ncnc2nnsc12,inactive,–
COCCNc1ncnc2ccc(-c3cccnc3)cc12,–,6.7% [at 60.1 µM]
O=C(O)C1=C/C(=C/C=[N+]2c3cc(O)c(O[C@H]4OC(CO)[C@@H](O)[C@@H](O)[C@@H]4O)cc3C[C@@H]2C(=O)[O-])C[C@H](C(=O)O)N1 (stereo partly drawn),inactive,–
O=c1c(-c2ccc(F)cc2)nc2cnc(N3CCOCC3)nc2n1-c1ccccc1,inactive,–
